Screening data deposited in PubChem by National Center for Advancing Translational Sciences (NCATS).
LmPK inh: qHTS Assay for Inhibitors of Leishmania Mexicana Pyruvate Kinase (LmPK); Q27686; purified LmPK, Kinase-Glo ATP luminescence, 1 h; Potency, µM (titrated, usually from 57.5 µM), hits mostly inhibitors; hit rate 0.37% among 290,000
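0.1 nM LmPK, 0.5 mM PEP, 0.1 mM ADP; 50 mM imidazole pH 7.2, 7 mM MgCl2, 50 mM KCl; 1 h RT. Kinase-Glo luminescence readout, normalized to no-enzyme (full inhibition) and uninhibited wells.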
FBPA Giardia inh: qHTS Assay for Inhibitors of Fructose-1,6-bisphosphate Aldolase from Giardia Lamblia; A8B2U2; purified Giardia FBPA; Potency, µM (top dose mostly 59.6 µM), actives largely listed as inhibitors; hit rate 0.71% among 290,000; note: nearly all actives have a fitted effect of over 55% in size
Target sequence (A8B2U2 whole entry, looked up): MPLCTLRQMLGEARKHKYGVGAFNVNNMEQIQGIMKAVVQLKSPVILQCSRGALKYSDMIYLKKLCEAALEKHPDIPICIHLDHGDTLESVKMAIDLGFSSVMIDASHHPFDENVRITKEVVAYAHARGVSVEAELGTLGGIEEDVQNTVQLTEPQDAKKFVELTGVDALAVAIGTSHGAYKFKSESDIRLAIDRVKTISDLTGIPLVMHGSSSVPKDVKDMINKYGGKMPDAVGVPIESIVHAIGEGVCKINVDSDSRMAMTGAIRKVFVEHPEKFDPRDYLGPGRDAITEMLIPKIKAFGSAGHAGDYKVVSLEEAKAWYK
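40 nM FBPA preincubated 10 min at RT with compound (up to 57.5 uM final), then substrate plus GAPDH/TPI/NAD/arsenate coupling and diaphorase/resazurin added. Fluorescence read after 20 min at RT, 525/598 nm.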
TbPYK inhibitor: qHTS of Trypanosoma Brucei Inhibitors; pyruvate kinase (Trypanosoma brucei), Q57TT1; TbPYK enzyme, Kinase-Glo Plus ATP luminescence, 45 min; Potency, µM (doses to about 76.8 µM), actives largely listed as inhibitors; hit rate 0.12% among 410,000; note: nearly all actives have a fitted effect of over 50% in size
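Readout: single end-point luminescence (Kinase-Glo Plus, 10 min). Reaction conditions were TbPYK/substrate plus 130 uM ADP, 45 min at RT, pH 7.2 TEA buffer. No-enzyme wells served as controls, and data were normalized before concentration-response fitting.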
Sm TGR inh: qHTS Assay for the Inhibitors of Schistosoma Mansoni Peroxiredoxins; Schistosoma mansoni thioredoxin glutathione reductase (TGR), Q962Y6; purified TGR, DTNB reduction, TNB absorbance 405 nm; Potency, µM (doses to about 114 µM), hits mostly inhibitors; hit rate 3% among 360,000; AID 485364, 2010; note: nearly all actives have a fitted effect of over 60% in size
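TGR 20 nM + NADPH 100 uM (dispensed conc.), cpd preinc 15 min RT; start with NADPH (500 uM addition) then DTNB (15 mM addition). Kinetic TNB absorbance, 405 nm filter. Four-parameter Hill fit across titration.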
Shiga toxin inh: A qHTS for Small Molecule Inhibitors of Shiga Toxin. AID 2315, 2010. inhibition, % at 38.7 µM. Vero cells, Shiga toxin protein synthesis inhibition reporter. hit rate 9.2% among 290,000; in the data active = inhibition mostly above about 28%, no sharp cut-off; inactive = mostly below about 43%
CHX counter: Cycloheximide Counterscreen for Small Molecule Inhibitors of Shiga Toxin | cell reporter, cycloheximide protein synthesis inhibition counterscreen | max response, % | hit rate 12% among 300,000 | AID 2314, 2010; in the data active = max response mostly above about 13%, no sharp cut-off; inactive = mostly below about 14%; note: read at 38.3 µM for the half of the compounds with a filed dose
Of the large screens only hits and unclear results are named; the others gave an inactive call. Many of the other results were omitted from the sample, so hits are more common in it than they were. Unless noted, calls come from the whole dose curve; as a rule, active = well fitted curve in the direction sought with a large enough effect; inconclusive = small, poorly fitted or top-dose-only effect, or another doubt; inactive = no such curve, though single readings can be large; an effect the other way counts as inactive or inconclusive.

CC(=O)Nc1ccc(SCC(c2ccccc2)N2CCN(CCc3ccccc3)CCC2=O)cc1 (centres undefined)	none (no result: LmPK inh, TbPYK inhibitor, Sm TGR inh)
O=[n+]1ccn([O-])c2ccccc21	none (no result: LmPK inh, FBPA Giardia inh, Sm TGR inh, Shiga toxin inh, CHX counter)
Cc1ccc(CN2C(=O)c3ccccc3Sc3ccc(C(=O)NCc4ccco4)cc32)cc1	none (no result: LmPK inh, FBPA Giardia inh, Shiga toxin inh, CHX counter)
COc1ccc2oc(C(=O)NCCC(C)C)c(C)c2c1	CHX counter 58
Cc1cccc(C(=O)OCc2cncs2)c1	CHX counter 33.1
CC[C@H](C)[C@H](N)C(=O)N[C@H](C(=O)N[C@@H](CO)C(=O)N[C@@H](C)C(=O)N[C@H](C(=O)N[C@H](C(=O)NCC(=O)N[C@H](C(=O)N[C@@H](CC(C)C)C(=O)O)[C@@H](C)CC)C(C)C)C(C)C)[C@@H](C)CC	none (no result: LmPK inh, TbPYK inhibitor, Sm TGR inh)
CC(c1ccccc1)c1nnc(NC(=O)c2ccc3c(c2)OCO3)s1 (centres undefined)	none
Cn1nc(OC(=O)Nc2ccc(Cl)cc2)cc1C(F)(F)F	CHX counter 17.2 (no result: TbPYK inhibitor)
CCCN1C=CC(=C2C(=O)c3ccccc3C2=O)C=C1	LmPK inh 14µM, TbPYK inhibitor inconclusive
Cc1ccc(-c2cn3cccnc3n2)cc1NC(=O)c1cccs1	none
COc1ccccc1/C=C/C=C1\Oc2c(ccc(O)c2CN2CCN(CCO)CC2)C1=O	Sm TGR inh inconclusive, Shiga toxin inh active, CHX counter 32
COc1ccc(C)cc1-n1nnc(C(=O)Nc2cccc(SC)c2)c1C	none (no result: LmPK inh, FBPA Giardia inh, Shiga toxin inh, CHX counter)
N=c1c2c(ncn1Cc1ccco1)Oc1c(ccc3ccccc13)C2c1ccccc1 (centres undefined)	Shiga toxin inh 18, CHX counter 23
CCC(CO)NC(=O)c1ccccc1C(F)(F)F (centres undefined)	none
Cc1nnc(N2C(=O)C(=O)/C(=C(/O)c3ccc4c(c3)CC(C)O4)C2c2ccccc2F)s1 (centres undefined)	CHX counter 14
CC(C)COc1ccc(-c2nnn(CC(=O)N3CCCC3)n2)cc1	Shiga toxin inh 58, CHX counter 23
Nc1c(Cl)ncnc1N/N=C/c1cccc(O)c1	Sm TGR inh inconclusive, Shiga toxin inh 50, CHX counter 26
COc1ccc(O)c(C(=O)c2cnc3c(c2)c(C)nn3C)c1	none
CCOCCC(=O)Nc1ccc2c(c1)c(=O)n(C)n2CC=C(C)C	none (no result: LmPK inh, FBPA Giardia inh, Sm TGR inh, Shiga toxin inh, CHX counter)
CCN1CCN(c2oc(-c3ccco3)nc2C#N)CC1	none
C=CCn1c(C)cc(C(=O)Cn2nc(C(=O)O)c3ccccc3c2=O)c1C	Shiga toxin inh 55.7, CHX counter 31.6
COc1ccc(NC(=O)c2ccccc2NC(=O)c2ccccc2C(=O)O)c(OC)c1	Shiga toxin inh 53, CHX counter 11
O=C(N/N=C/c1c(O)n(Cc2ccc(F)cc2)c(=O)[nH]c1=O)c1ccccc1	Shiga toxin inh 89.2, CHX counter 29.5
COc1ccc(NC(=O)/C=C/c2c(Cl)nc3ccccn23)cc1	CHX counter 20.0
CN(C)c1ncnc2ccc(-c3cccnc3)cc12	none (no result: LmPK inh, TbPYK inhibitor, Sm TGR inh, Shiga toxin inh, CHX counter)
O=CC1=C(N2CCOCC2)/C(=C/c2ccc(Cl)cc2)CC1	Sm TGR inh 22µM
CCCCc1ccc(NC(=S)N2CCN(C)CC2)cc1	CHX counter 20
Cc1ccc(NC(=O)CSc2nc3ccccc3nc2N2CCCC2)cc1	Shiga toxin inh 33, CHX counter 21
Cc1nn(C(=O)c2c(F)cccc2F)c(C)c1S(=O)(=O)N1CCCCCC1	none (no result: LmPK inh, FBPA Giardia inh, Shiga toxin inh, CHX counter)
Cc1cc2oc(=O)cc(CN3CCC(C)CC3)c2cc1C	CHX counter 20.0
C/C(=C\c1ccco1)C1C(C#N)=C(N)OC2=C1C(=O)CC(C)(C)C2 (centres undefined)	Sm TGR inh 35.5µM
COc1ccc(CCNc2oc(-c3ccco3)nc2C#N)cc1	none
CCCC1O[C@@H]2C[C@H]3[C@@H]4CCC5=CC(=O)C=C[C@]5(C)C4[C@@H](O)C[C@]3(C)[C@]2(C(=O)CO)O1 (some centres undefined)	none (no result: LmPK inh, TbPYK inhibitor, Sm TGR inh, Shiga toxin inh, CHX counter)
O=[N+]([O-])c1ccc(Nc2ccccc2)nc1	none
Cc1ccc(C)c(CN2C(=O)c3ccccc3Sc3ccc(C(=O)NC4CCCC4)cc32)c1	none (no result: LmPK inh, FBPA Giardia inh, Shiga toxin inh, CHX counter)
Cc1ccc(-n2nc3c(N4CCC(C(=O)NCCC(C)C)CC4)nnc(C)c3c2C)cc1	none (no result: LmPK inh, FBPA Giardia inh, Shiga toxin inh, CHX counter)
CC(C)COC(=O)NCCCOC(=O)Nc1ccccc1	CHX counter 37
